PubChem BioAssay (Tox21)
Where “and” joins values, the source holds several entries; their conditions need not be identical. Identical values can stand only once. A number with no mark means an inactive call. Calls of active or inactive are those of the source. The call rests on the fitted dose curve; in most records, active means well fitted curve in the direction sought with a large enough effect in the repeat runs; inconclusive means weak or mixed curves; inactive means flat fitted curve, though single readings scatter.

test: qHTS assay to test for compound auto fluorescence at 590 nm (red) in HEK293 cells (AID 720679); conditions: red autofluorescence 540/590 nm; series mostly up to 91.3 µM; fluorescence, % of fluorescent control: at the top concentration
Description: National Center for Advancing Translational Sciences [NCATS]
NIH Chemical Genomics Center [NCGC]
U.S. Environmental Protection Agency [EPA]
National Institutes of Environmental Health Sciences [NIEHS]
National Toxicology Program [NTP]
U.S. Food and Drug Administration [FDA]
Compound auto fluorescence often interferes with screening of the compound library against various biological targets and signaling pathways. Some of these compounds may have fluorophoric properties. Such properties may interfere with the assay outputs resulting in false positives and/or negatives. To decrease such complications and ensure the compound activities are relevant in terms of biological response, the Tox21 10K compound library was screened for auto fluorescence.
From the fluorophores used as reporter signals in our screening assays, the auto fluorescence equivalencies of compounds against three fluorophores have been evaluated: Triamterene, Fluorescein and Rose Bengal sodium for blue, green and red fluorescence, respectively. The fluorescence intensities were measured using Excitation/Emission wavelengths at 405/460nm, 485/535nm and 540/590nm for blue, green and red labels, respectively. This assay includes the red fluorescence data.
Tox21 Assay Protocol Summary:
2,000 HEK293 cells in 5 uL of culture medium containing 10% dialyzed FBS per well were dispensed into black wall/clear bottom 1536-well plates using a Multidrop Combi Dispenser (Thermo Scientific). The assay plates were incubated for 4-5 hr at 37C to allow cell attachment to the well bottom, followed by the transfer of 23 nL compound or DMSO vehicle by a pintool work station (Kalypsys, San Diego, CA). After the assay plates were incubated overnight at 37C and 5% CO2, fluorescence intensities in the assay plates were measured by an Envision (PerkinElmer, Shelton, CT) plate reader using three labels for measuring blue, green and red fluorescence at […] 460, 535 and 590nm respectively.
On the % scale 0 is the no-effect control and ±100 the full control effect; potency means the concentration at half of the fitted maximal effect; tags describe the fitted curve by direction and shape or compound fluorescence and quenching.

Row | SMILES | Potency | fluorescence, % of fluorescent control
1 | CCCCC(CC)COC(=O)c1ccc(O)cc1 (stereo not given) | inactive | 
2 | Oc1ccc(-c2ccccc2)c(Cl)c1 |  | 0.124%
3 | CCN(CC)CCOc1ccc(C(O)(Cc2ccc(Cl)cc2)c2ccc(C)cc2)cc1 (stereo not given) |  | 0.147% [at 46 µM]
4 | COc1ccc2sc(C(=O)Nc3nnn[nH]3)c(OC(C)C)c2c1 |  | 0.0304%
5 | CCCC(CC)CCCCCCCN (stereo not given) |  | -0.0477% [at 95.7 µM]
6 | CC(C)OC(=O)c1cc(C(=O)OC(C)C)cc([N+](=O)[O-])c1 |  | -0.88% [at 95.7 µM]
7 | O=C1OC(OC(=O)c2cccnc2Nc2cccc(C(F)(F)F)c2)c2ccccc21 (stereo not given) |  | -0.831% [at 46 µM]
8 | CCN=c1cc2oc3cc(NCC)c(C)cc3c(-c3ccccc3C(=O)OCC)c-2cc1C | 4.47 µM [fluorescent] (active) and 6.31 µM [fluorescent] (active) | 
9 | Oc1ccc(-c2ccc(O)cc2)cc1 |  | -0.461%
10 | CCN(CC)CCCN(c1ccccc1)C1Cc2ccccc2C1 |  | 0.197% [at 46 µM]
11 | CCCCN(CCCC)CCC(O)c1cc2c(Cl)cc(Cl)cc2c2cc(C(F)(F)F)ccc12 (stereo not given) |  | 0.217% [at 18.6 µM]
12 | C=CCCCCCCC=C |  | 0.276%
13 | O=C1NC2CCCCN2C12CCN(CCCN1c3ccccc3CCc3ccc(Cl)cc31)CC2 (stereo not given) |  | 0.0023% [at 46 µM]
14 | C[Si](C)(C)Cl |  | -0.102%
15 | C[C@@]12C(=O)OC(=O)[C@]1(C)C1CCC2O1 |  | -0.0987% [at 18.6 µM]
16 | CCc1cccc(C)c1 |  | 0.0971% [at 95.7 µM]
17 | C/C=C/C=N/NC(=O)c1ccncc1 |  | -0.125% [at 46 µM]
18 | CCCCCCCCCCOCC(O)CN (stereo not given) |  | 0.0226% [at 46 µM]
19 | CCC(=O)OCCc1ccccc1 |  | 0.289%
20 | CCCCCCCCCCCCCOP(=O)(O)O |  | -0.0235%

Row | SMILES | Potency | fluorescence, % of fluorescent control
21 | CCCCCCOc1ccc(O)cc1 |  | 0.0288%
22 | CC(C(O)c1ccccc1)N(C)CCOC(c1ccccc1)c1ccccc1 (stereo not given) |  | 0.0582% [at 46 µM]
23 | COc1cc(C=C2CCC/C(=C\c3ccc(O)c(OC)c3)C2=O)ccc1O |  | 0.286% [at 46 µM]
24 | CN(C)c1ccc(N=NS(=O)(=O)O)cc1 |  | -0.876%
25 | C[C@]12CC[C@H]3C(=CCc4cc(O)ccc43)[C@@H]1CCC2=O |  | 0.303%
26 | Cc1cccc(C)c1NC(=O)CN1CCN(CCCC(c2ccc(F)cc2)c2ccc(F)cc2)CC1 |  | 0.0665% [at 18.6 µM]
27 | CCC(C)c1cc([N+](=O)[O-])cc([N+](=O)[O-])c1OC(=O)OC(C)C (stereo not given) |  | -0.366%
28 | CC1CCCNC1 (stereo not given) |  | -0.383%
29 | O=C(O)c1cccc(Cl)n1 |  | 0.0422%
30 | CCCCOc1ccc(C(=O)CCN2CCCCC2)cc1 |  | -0.0275% [at 18.6 µM]
31 | C=C(c1ccc(C(=O)O)cc1)c1cc2c(cc1C)C(C)(C)CCC2(C)C | inactive | 
32 | O=C1NCN(c2ccccc2)C12CCN(CCCC(c1ccc(F)cc1)c1ccc(F)cc1)CC2 |  | -1.19% [at 46 µM]
33 | CCO[Si](CCCSSSSCCC[Si](OCC)(OCC)OCC)(OCC)OCC |  | -0.543%
34 | Brc1ccccc1-c1ccccc1 |  | -0.515%
35 | O=C1Nc2ccc(Cl)cc2[C@@](C#CC2CC2)(C(F)(F)F)O1 |  | -0.129% [at 46 µM]
36 | CN1CCN(C2Cc3ccccc3Sc3ccc(Cl)cc32)CC1 (stereo not given) |  | 0.0918% [at 46 µM]
37 | CCCCCCCCCCCCN(CCO)CCO |  | 0.0446%
38 | Nc1cc(Cl)c([N+](=O)[O-])cc1O |  | 0.255%
39 | CSc1c(Cl)c(Cl)c(Cl)c(Cl)c1Cl |  | -0.0475%
40 | CCCCCCCCCCCCCCNCCO |  | 0.236% [at 46 µM]
